Cycloheximide cs = Cycloheximide Counterscreen for Small Molecule Inhibitors of Shiga Toxin | cell reporter, cycloheximide protein synthesis inhibition counterscreen | max response, % | 300,000 compounds, 12% hits | AID 2314, 2010; in the data active = max response mostly above about 13%, no sharp cut-off; inactive = mostly below about 14%; also: read at 38.3 µM for the half of the compounds with a filed dose
Shiga inhibitor = A qHTS for Small Molecule Inhibitors of Shiga Toxin | Vero cells, Shiga toxin protein synthesis inhibition reporter | inhibition, % at 38.7 µM | 290,000 compounds, 9.2% hits | AID 2315, 2010; in the data active = inhibition mostly above about 28%, no sharp cut-off; inactive = mostly below about 43%
Pf growth 96h = Primary qHTS for delayed death inhibitors of the malarial parasite plastid, 96 hour incubation; P. falciparum luciferase reporter growth, 96 h; Potency, µM (titrated, usually from 28.7 µM), actives largely listed as inhibitors; 320,000 compounds, 6.9% hits; AID 504834, 2011
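P. falciparum expressing integrated firefly luciferase grown in erythrocytes (2% hematocrit, 0.05% parasitemia final) with compounds for 96 hours at 37 C, 5% CO2. Growth inhibition read as loss of luminescence after adding luciferase detection reagent.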
SARS PLpro yeast = qHTS of Yeast-based Assay for SARS-CoV PLP; 330,000 compounds, 0.19% hits; S. cerevisiae expressing SARS-CoV PLpro, growth rescue; Potency, µM (titrated, usually from 32.9 µM), usual class: activators; AID 485353, 2010; calls by dose curve; also: nearly all actives have a fitted effect of over 55% in size
NS1 inh = qHTS Assay for Inhibitors of Influenza NS1 Protein Function; 270,000 compounds, 0.4% hits; Potency, µM (series often up to 46.1 µM); calls by dose curve; also: actives are rising curves; nearly all actives have a fitted effect of over 50% in size
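Compounds were scored for reversing the slow growth caused by influenza A NS1 in S. cerevisiae, measured by optical density at 600 nm. Assay medium contained 2% galactose at pH 6.0; NS1-free yeast of the same strain were the positive control.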
Pf growth 48h = Primary qHTS for delayed death inhibitors of the malarial parasite plastid, 48 hour incubation; P. falciparum luciferase growth in erythrocytes, 48 h; Potency, µM (highest dose often 28.7 µM), hits mostly inhibitors; 310,000 compounds, 5.9% hits
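Read-out is firefly luciferase luminescence from an integrated reporter in P. falciparum, so falling signal marks reduced parasite growth. Infected erythrocytes were at 2% hematocrit and 0.1% parasitemia (final) in Albumax-supplemented RPMI 1640.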
Hits are given with their value; - = inactive; ? = inconclusive; . = no result given; + = active, no number; [ ] = remark or other dose. The list is not random: actives were taken first. Their share in the collection is about 21%. Unless noted, calls follow the shape of the dose curve; as a rule, active = well fitted inhibition curve with a large enough effect; inconclusive = small, poorly fitted or top-dose-only effect, or another doubt; inactive = no such curve, though single readings can be large or run the other way.

SMILES	Cycloheximide cs	Shiga inhibitor	Pf growth 96h	SARS PLpro yeast	NS1 inh	Pf growth 48h
Cc1ccccc1NC(=O)CSc1nc(O)cc(=O)n1C	-	-	-	-	-	-
COc1ccc(C2C(C(=O)c3cccs3)=C(O)C(=O)N2Cc2cccnc2)cc1OC (configuration not stated)	38	110	-	-	-	-
Cc1ccccc1OCc1nc(-c2ccc(Br)o2)no1	-	-	-	-	-	.
Cc1cccc(OCC(=O)NC2CCCCCC2)c1C	-	-	?	-	-	-
CCC(C)NC(=O)CCn1c(=O)c2cccn2c2ccc(F)cc21 (configuration not stated)	-	-	-	-	-	-
O=C1C(=O)N(c2ccccn2)C(c2ccc(F)cc2)/C1=C(/O)c1ccc(Br)cc1 (configuration not stated)	-	.	-	-	-	?
CCCNC(=O)c1c(N)n(-c2ccc3c(c2)OCO3)c2nc3ccccc3nc12	-	-	4.1µM	-	-	8.3µM
COc1ccc(S(=O)(=O)NC(C)C(=O)NCc2ccccn2)cc1Cl (configuration not stated)	-	-	-	-	-	-
COc1cccc(C(C(=O)NC(C)(C)C)N(C(=O)CCC(=O)Nc2cc(C)on2)c2ccc3c(c2)OCCO3)c1OC (configuration not stated)	-	-	-	-	-	?
O=C(CSc1nnc(CNC(=O)c2ccccc2F)o1)c1ccccc1	-	-	-	-	-	-
O=C1C(C23CC4CC(CC(C4)C2)C3)C(=O)N(c2ccccc2)N1c1ccccc1	-	-	7.4µM	-	-	-
Cc1ccc(NC(=O)CNS(=O)(=O)c2cccs2)cc1F	80	79	.	-	-	-
COc1cc(C(=O)OC(C)C(=O)NC2CCCCC2C)c([N+](=O)[O-])cc1OC (configuration not stated)	.	.	-	-	.	-
CCOc1ncccc1C(=O)Nc1cccc(-c2nc3cccnc3s2)c1	-	-	-	-	-	-
CNC(=S)N1C2CCC1CC(NC(=O)NC13CC4CC(CC(C4)C1)C3)C2 (configuration not stated)	-	-	?	?	-	11.7µM
COC(=O)c1cc(OC)c(OC)cc1NC(=O)c1c(-c2ccccc2Cl)noc1C	-	-	-	-	-	?
Cc1ccc2nc3c(c(Nc4ccc5c(c4)OCCO5)c2c1)CCC3	-	-	?	-	-	4.15µM
Cn1c(=O)n(CCc2ccccc2)c(=O)c2c1nc1n2CCCN1Cc1ccccc1	-	-	-	-	-	?
COc1cc(-c2cc(C(=O)Nc3ccc(C)c(S(=O)(=O)N4CCOCC4)c3)c3ccccc3n2)cc(OC)c1OC	.	.	.	-	.	.
CCN1CCc2c(sc(N)c2C#N)C1	-	-	.	-	-	?
Cn1cccc1CC(=O)N/N=C/c1cccc2ccccc12	22.1	33.1	-	-	-	?
COc1cc(C(=O)Nc2ccc(NC(C)=O)cc2)ccc1OCc1ccccc1	-	-	-	-	.	-
O=C(c1ccco1)N1CCN(c2ncccn2)CC1	-	-	-	-	-	.
C/C(=N\NC(=S)Nc1cc(S(=O)(=O)N2CCOCC2)ccc1Cl)c1ccccc1F	58.8	74.6	-	-	?	-
CCOc1ccc(N(CC(=O)Nc2ccc(OC)cc2)S(C)(=O)=O)cc1	39.3	53.2	?	-	-	-
SMILES	Cycloheximide cs	Shiga inhibitor	Pf growth 96h	SARS PLpro yeast	NS1 inh	Pf growth 48h
O=c1c2cc(N3CCOCC3)ccc2[nH]c(=S)n1Cc1ccccn1	17	+	-	-	?	-
CCCC(=O)c1c(C)c2ccccc2n1C	-	-	3.29µM	-	?	-
CN1C2C=C3C(C#N)=C(N)C(C#N)(C#N)C(c4ccc(Br)cc4)C3C1CC2 (configuration not stated)	-	-	8.3µM	-	-	9.3µM
COc1ccc(/C=N/NC(=O)C2C(C=C(Cl)Cl)C2(C)C)c(OC)c1 (configuration not stated)	-	-	-	-	-	-
CCCn1cnc2scc(-c3ccc(OC)cc3)c2c1=O	-	.	-	-	-	-
NC(N)=Nc1nc(C2COc3ccccc3O2)cs1 (configuration not stated)	37	75	-	-	-	-
c1ccc(-c2csc(-c3cccnc3)n2)cc1	27.8	88.6	-	-	-	-
N#C/C(=C\c1ccc(Cl)s1)C(=O)N1CCN(c2ccccc2)CC1	-	-	-	-	-	-
Clc1ccc(/C=N/N2CCCCC2)cc1	29	34	-	-	-	-
Cc1ccccc1-n1c(SCc2cc(=O)n3ccccc3n2)nc2[nH]ncc2c1=O	-	-	13µM	-	-	?
Cc1noc(C)c1CSCC(=O)OCc1nc2ccccc2c(=O)n1CC#N	-	-	?	-	-	-
O=C(COc1ccc2c3c(c(=O)oc2c1)CCC3)N[C@@H](Cc1ccccc1)C(=O)O	-	-	-	-	-	-
CC(=O)OCC(=O)[C@H]1CC[C@H]2[C@@H]3CCC4=CC(=O)CC[C@]4(C)[C@H]3CC[C@]12C	-	-	?	-	-	?
CC(C)NC(=O)COc1ccc(OCc2ccccc2)cc1	19.7	-	-	-	.	-
CN(C)S(=O)(=O)c1cccc(-c2nnc(SCC(=O)NCCCCCC(=O)O)n2-c2ccc(F)cc2)c1	-	32	-[5.75 µM]	-	.	-
O=C(NCCc1ccc(F)cc1)Nc1ccc2c(c1)OCO2	48.0	58.0	-	-	-	-
Clc1cnc(N/N=C/c2ccncc2)c(Cl)c1	16	49	-	-	-	-
CCOc1ccccc1Nc1nnc(SCC(=O)N(C)C2CCS(=O)(=O)C2)s1 (configuration not stated)	.	.	.	-	.	.
Brc1ccc(-c2csc(-c3ccncc3)n2)cc1	-	42	-	-	-	?
COc1ccc(Br)c(C(=O)N(C)CC(=O)Nc2ccc(N3CCOCC3)cc2)c1	.	.	-	-	.	-
NC12CC3CC(C1)CC(CC(=O)O)(C3)C2	-	-	-	-	.	-
CC(NC(=O)Nc1ccccc1)C(c1cccs1)N1CCN(C)CC1 (configuration not stated)	-	-	-	-	-	-
C=CCNc1nnc(Cl)c2ccccc12	-	-	-	-	-	-
CCc1nnc(NC(=O)c2cc(-c3ccccn3)nc3ccc(Br)cc23)s1	-	-	?	-	-	-
N=c1c(C(=O)NC2CCCCC2)cc2c(=O)n3ccccc3nc2n1Cc1ccccc1	-	-	5.9µM	-	-	?
Cc1cc(C)n2nc(C(=O)OCC(=O)Nc3ccc(C)c(S(=O)(=O)N4CCOCC4)c3)nc2n1	.	.	.	-	.	.

Screening results as filed in PubChem.
